Experimental findings from PubChem BioAssay are described below.

The nature of test [1]: inhibitors of CD8+ T cell-vesicle binding, pilot screen, LFA-1/ICAM-1 modulator project, MLPCN validation set, flow cytometry (AID 2523;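 active means response below a set limit, under 55% cells CD8-positive and vesicle-bound, and CD8 cells' 90th-percentile brightness under 279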;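 on vesicle binding response: mean PE anti-B7-1 fluorescence of CD8+ cells relative to row control; 100% = QL9-loaded vesicles with DMSO vehicle in the same plate row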). The following applies: 2C mouse CD8+ T cells, at 7 µM, stronger effect = lower value; double positive events: measured here: CD8+/vesicle+ event percentage. Background: A flow cytometer gives signals particle by particle.
For test [2], the target named is Integrin beta-1 (Homo sapiens) + Integrin alpha-4 (Homo sapiens) (UniProt P13612+P05556). The test can be described thus: inhibition of HUTS-21 binding to VLA-4, pilot screen, VLA-4 allosteric modulator project, U937 cells, HUTS-21 mAb, flow cytometry, validation set (AID 2674;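 active means inhibition above 50%, about 3 SD of the validation set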;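 further: antibody binding induced by the VLA-4 ligand LDV present at three times its Kd; 0% = LDV ligand with antibody and no compound and 100% = antibody without LDV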). The settings on record: HUTS-21 LIBS mAb binding, at 6.7 µM, stronger effect = higher value, binding induced by LDV ligand.

Test [3] in a line: superoxide lowering in aged yeast cells, pilot screen, validation compound set (AID 2706;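 active means superoxide response below 65% of plate, a cut near 3 SD across the whole screen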;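 further: yeast exposed to compound for one week at 30 degrees C before staining; 100% = mean of all compound wells on the same plate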). The following applies: S. cerevisiae aging, superoxide DHE fluorescence; at 10 µM, stronger effect = lower value.
Test [4] has as its target Beta-adrenergic receptor kinase 1 (Homo sapiens) (UniProt P25098). The experiment in a line: GRK2 binders displacing RNA aptamer, biochemical, validation, human GRK2, bead flow cytometry (AID 488806). The settings on record: bead-bound GRK2, FAM-aptamer displacement, at 10 µM, stronger effect = higher value.
Test [5] deals with Beta-2 adrenergic receptor (Homo sapiens) (UniProt P07550). The experiment in a line: beta2AR agonists driving receptor internalization, pilot screen, cell-based, FAP fluorogen, flow cytometry, validation set (AID 504459;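 active means percent response above 42, roughly 3 SD of non-fluorescent test compounds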;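 further: agonist-driven loss of surface beta2AR via internalization measured by FAP dye flow cytometry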). The following applies: Am2.2-beta2AR cells, FAP surface receptor flow cytometry; at 10 µM; stronger effect = higher value.
Test [6] deals with AP-2 complex subunit beta (Homo sapiens) (UniProt P63010). The experiment in a line: inhibitors of arrestin peptide binding to AP2, pilot screen, biochemical, validation set, GST-AP2 beads, flow cytometry (AID 504541;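 active means inhibition above 54%, about 3 SD of non-fluorescent compounds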;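 further: AP2 carries R879A mutation and is captured from E. coli lysate; bead-bound FITC arrestin peptide fluorescence measuring arrestin peptide binding to AP2; 0% = DMSO wells and 100% = excess unlabeled arrestin peptide control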). The following applies: FITC arrestin peptide, at 10 µM, stronger effect = higher value, AP2 beta2 appendage fragment, R879A mutant.
The nature of test [7]: yeast V-ATPase proton transport modulators, S. cerevisiae, pHLuorin, HTS validation (AID 504600; in the data active means response above about 15%;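 further: plate controls were DMSO for no effect and reference compound for full effect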). The settings on record: S. cerevisiae pHLuorin cytosolic pH, at 10 µM, stronger effect = higher value.
Test [8] concerns anti-desmoglein-3 scFv antibody binding to human DSG3. The experiment in a line: inhibitors of anti-DSG3 scFv binding to DSG3, pilot screen, biochemical, validation compound set, bead-based, flow cytometry (AID 588368;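 active means binding below the plate cutoff, the plate median minus 3 SD, with a reading above zero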;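 further: signal is the median channel fluorescence of bead-bound GFP antibody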). The following applies: Protein G beads, DSG3-Fc, scFv-GFP binding, at 10 µM, stronger effect = lower value.
Test [9] can be described thus: inhibitors of fungal efflux pumps CDR1, CDR2, MDR1, pilot screen, validation compound set, multiplex, phenotypic (AID 588506;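 active means efflux inhibition above 0.42, the validation set average plus 4 SD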;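 further: Nile Red retained in cells so higher fluorescence means more efflux inhibition; 0 = negative control wells and 1 = enniatin B 25 µM full block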). The settings on record: S. cerevisiae pump-expressing triplex, Nile Red efflux flow cytometry; at 10 µM; stronger effect = higher value; the pumps come from Candida albicans.
Test [10] has as its target ATP-binding cassette sub-family B member 6 (Homo sapiens) (UniProt Q9NP58). The experiment in a line: ABCB6 transporter inhibitors, pilot screen, K562-ABCB6 cells, flow cytometry, validation set (AID 588550;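 active means inhibition above the screen-wide mean plus 3 SD, about 51%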;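 further: 0% = DMSO wells and 100% = benzethonium chloride 70 µM positive control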). The settings on record: K562-ABCB6 porphyrin accumulation, 1 h, at 10 µM, stronger effect = higher value.
The nature of test [11]: promoters of myeloid differentiation in arrested cells, primary screen, cell-based, GFP/MAC1 double positive, flow cytometry, validation set (AID 588685;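 active means differentiation response of at least 50%, scaled between solvent and reference control, from cells with both markers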;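 further: compound exposure lasts four days before antibody staining and flow analysis; 0% = DMSO wells and 100% = 5 µM fulvestrant positive control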). The settings on record: ER-HoxA9 marrow cells, stronger effect = higher value, normalized: vehicle 0, fulvestrant 100.

Molecules are shown by their SMILES. Calls of active or inactive are those of the source.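 How the source made its calls, unless noted: active means aptamer binding inhibition above 30%, about 3 SD of noise from non-fluorescent compounds; inactive means inhibition at or below 30%.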

Sequence of Beta-adrenergic receptor kinase 1 (Homo sapiens) (P25098 whole entry, looked up): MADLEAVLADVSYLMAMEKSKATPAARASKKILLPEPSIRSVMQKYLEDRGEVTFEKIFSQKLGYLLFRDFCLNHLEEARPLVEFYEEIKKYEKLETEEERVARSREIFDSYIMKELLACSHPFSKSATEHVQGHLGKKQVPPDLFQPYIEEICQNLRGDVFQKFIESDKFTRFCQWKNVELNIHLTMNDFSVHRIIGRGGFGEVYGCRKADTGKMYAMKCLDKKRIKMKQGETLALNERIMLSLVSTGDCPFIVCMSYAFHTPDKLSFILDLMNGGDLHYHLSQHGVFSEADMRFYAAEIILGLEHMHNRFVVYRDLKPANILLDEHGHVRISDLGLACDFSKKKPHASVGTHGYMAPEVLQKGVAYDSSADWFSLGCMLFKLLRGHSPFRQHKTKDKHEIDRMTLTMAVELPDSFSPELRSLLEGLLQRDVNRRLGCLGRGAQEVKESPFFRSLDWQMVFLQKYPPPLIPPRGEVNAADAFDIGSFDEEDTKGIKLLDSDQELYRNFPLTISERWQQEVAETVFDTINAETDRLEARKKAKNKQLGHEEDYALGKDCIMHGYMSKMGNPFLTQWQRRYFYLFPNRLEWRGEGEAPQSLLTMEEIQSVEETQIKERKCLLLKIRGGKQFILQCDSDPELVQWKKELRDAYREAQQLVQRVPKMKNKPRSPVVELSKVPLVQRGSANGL
Sequence of Beta-2 adrenergic receptor (Homo sapiens) (P07550 whole entry, looked up): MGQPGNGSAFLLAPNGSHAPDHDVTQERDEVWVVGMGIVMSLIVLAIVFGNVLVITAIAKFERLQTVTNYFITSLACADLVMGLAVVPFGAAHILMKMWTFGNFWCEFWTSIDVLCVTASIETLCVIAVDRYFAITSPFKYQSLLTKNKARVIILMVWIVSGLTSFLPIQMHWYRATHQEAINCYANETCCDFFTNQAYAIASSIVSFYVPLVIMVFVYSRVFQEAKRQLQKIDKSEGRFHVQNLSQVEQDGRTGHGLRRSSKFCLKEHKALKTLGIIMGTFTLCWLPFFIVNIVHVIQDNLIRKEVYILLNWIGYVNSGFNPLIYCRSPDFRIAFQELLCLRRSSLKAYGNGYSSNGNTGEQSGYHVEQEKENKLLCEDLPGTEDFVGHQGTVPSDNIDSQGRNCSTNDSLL
Sequence of Integrin beta-1 (Homo sapiens) + Integrin alpha-4 (Homo sapiens) (P05556 whole entry, looked up): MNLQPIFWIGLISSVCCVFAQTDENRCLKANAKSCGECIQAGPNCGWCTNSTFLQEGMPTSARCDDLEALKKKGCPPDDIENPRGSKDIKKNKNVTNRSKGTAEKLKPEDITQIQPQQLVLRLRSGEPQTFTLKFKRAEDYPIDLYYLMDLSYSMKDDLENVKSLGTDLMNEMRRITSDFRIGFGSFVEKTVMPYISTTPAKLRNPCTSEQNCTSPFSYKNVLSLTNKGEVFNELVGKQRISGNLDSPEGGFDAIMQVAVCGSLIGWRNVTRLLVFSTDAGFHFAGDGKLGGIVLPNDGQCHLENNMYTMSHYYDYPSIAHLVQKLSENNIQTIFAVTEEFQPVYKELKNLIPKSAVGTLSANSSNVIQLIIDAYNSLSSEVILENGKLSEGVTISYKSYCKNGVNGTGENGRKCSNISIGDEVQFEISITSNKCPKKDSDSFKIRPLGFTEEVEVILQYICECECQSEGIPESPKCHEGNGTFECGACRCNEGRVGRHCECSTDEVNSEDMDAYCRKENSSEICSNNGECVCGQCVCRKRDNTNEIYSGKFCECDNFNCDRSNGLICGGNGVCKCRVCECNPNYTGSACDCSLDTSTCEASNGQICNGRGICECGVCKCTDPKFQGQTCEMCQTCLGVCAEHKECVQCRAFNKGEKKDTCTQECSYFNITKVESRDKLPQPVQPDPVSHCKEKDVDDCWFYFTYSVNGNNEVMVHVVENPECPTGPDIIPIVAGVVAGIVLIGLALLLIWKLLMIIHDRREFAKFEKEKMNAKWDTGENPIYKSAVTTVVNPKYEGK
Sequence of Integrin beta-1 (Homo sapiens) + Integrin alpha-4 (Homo sapiens) (P13612 whole entry, looked up): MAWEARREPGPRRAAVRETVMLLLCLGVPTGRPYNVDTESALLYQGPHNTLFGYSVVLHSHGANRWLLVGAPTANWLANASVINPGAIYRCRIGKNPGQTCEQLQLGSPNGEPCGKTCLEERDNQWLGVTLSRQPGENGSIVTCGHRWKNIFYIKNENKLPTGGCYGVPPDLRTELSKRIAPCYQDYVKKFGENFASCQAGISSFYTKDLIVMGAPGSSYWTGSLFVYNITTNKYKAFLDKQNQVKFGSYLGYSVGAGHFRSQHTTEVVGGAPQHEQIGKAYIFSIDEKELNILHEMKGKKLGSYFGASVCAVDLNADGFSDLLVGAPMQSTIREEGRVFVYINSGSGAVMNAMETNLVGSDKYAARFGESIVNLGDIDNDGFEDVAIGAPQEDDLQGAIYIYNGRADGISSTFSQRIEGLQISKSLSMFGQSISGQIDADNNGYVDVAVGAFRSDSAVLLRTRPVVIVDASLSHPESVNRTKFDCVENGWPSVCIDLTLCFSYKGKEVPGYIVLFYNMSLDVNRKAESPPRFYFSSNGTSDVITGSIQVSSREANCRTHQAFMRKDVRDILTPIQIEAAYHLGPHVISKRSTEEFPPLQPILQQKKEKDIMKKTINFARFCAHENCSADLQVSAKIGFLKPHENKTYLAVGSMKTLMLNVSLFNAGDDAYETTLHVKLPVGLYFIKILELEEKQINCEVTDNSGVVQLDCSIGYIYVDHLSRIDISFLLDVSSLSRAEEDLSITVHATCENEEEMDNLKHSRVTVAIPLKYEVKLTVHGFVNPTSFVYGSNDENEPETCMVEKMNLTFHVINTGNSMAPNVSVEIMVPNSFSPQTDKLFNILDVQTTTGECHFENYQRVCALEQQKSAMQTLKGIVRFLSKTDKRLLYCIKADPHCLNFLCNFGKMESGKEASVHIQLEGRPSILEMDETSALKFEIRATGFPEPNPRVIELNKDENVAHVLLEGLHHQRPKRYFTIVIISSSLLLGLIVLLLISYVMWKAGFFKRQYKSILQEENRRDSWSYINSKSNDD
Sequence of ATP-binding cassette sub-family B member 6 (Homo sapiens) (Q9NP58 whole entry, looked up): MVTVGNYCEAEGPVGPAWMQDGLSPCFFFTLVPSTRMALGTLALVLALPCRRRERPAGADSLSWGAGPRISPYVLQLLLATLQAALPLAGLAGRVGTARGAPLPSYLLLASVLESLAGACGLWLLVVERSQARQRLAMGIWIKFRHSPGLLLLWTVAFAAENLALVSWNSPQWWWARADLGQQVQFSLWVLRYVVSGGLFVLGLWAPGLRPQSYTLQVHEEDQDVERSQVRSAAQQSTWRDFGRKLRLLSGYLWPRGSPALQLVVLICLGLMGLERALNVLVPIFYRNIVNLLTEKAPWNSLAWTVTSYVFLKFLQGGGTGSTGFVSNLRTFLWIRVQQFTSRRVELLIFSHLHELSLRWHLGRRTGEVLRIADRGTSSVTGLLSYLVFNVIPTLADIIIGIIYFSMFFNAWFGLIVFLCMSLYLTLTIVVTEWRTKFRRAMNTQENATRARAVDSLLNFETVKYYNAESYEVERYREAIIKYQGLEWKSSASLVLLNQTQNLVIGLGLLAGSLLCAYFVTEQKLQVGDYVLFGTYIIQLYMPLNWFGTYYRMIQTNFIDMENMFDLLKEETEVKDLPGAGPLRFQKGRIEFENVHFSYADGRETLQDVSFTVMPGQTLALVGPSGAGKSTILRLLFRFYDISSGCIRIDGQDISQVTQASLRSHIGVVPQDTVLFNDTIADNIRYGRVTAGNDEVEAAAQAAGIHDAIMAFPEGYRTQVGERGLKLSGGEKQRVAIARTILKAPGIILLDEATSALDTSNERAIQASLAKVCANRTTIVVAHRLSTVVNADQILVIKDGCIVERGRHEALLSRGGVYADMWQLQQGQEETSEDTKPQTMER
Sequence of AP-2 complex subunit beta (Homo sapiens) (P63010 whole entry, looked up, the tested form may be a part, one chain of several): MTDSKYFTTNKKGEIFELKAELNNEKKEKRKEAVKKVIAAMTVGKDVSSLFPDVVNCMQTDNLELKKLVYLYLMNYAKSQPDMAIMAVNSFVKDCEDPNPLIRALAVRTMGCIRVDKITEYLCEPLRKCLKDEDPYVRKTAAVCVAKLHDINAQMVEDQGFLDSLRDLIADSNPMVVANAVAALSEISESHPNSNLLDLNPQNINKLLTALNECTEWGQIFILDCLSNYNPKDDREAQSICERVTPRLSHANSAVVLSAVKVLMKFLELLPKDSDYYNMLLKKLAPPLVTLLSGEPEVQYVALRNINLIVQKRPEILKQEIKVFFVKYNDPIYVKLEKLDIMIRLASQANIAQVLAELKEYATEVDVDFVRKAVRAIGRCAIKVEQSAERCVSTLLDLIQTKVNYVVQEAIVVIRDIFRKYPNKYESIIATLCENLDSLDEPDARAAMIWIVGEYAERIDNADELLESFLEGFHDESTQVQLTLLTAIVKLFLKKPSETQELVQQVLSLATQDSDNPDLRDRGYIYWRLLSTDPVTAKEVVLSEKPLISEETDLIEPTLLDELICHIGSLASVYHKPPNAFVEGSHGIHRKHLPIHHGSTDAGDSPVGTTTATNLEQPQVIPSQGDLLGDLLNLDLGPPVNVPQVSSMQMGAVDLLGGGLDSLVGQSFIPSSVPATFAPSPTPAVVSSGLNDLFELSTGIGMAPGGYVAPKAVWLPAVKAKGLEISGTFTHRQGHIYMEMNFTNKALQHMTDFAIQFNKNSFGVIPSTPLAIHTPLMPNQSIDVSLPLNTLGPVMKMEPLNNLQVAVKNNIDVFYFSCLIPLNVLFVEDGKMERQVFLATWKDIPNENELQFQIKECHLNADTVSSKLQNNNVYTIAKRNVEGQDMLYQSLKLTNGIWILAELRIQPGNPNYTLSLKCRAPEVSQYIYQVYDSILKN

For the compound `CC(C)(C)C(=O)NC(=S)Nc1sc2c(c1C(N)=O)CCC2`, in test [1], the double positive events is 60.2%. For the same compound, the vesicle binding response in test [1] is 119% (inactive). The inhibition is -4.52% (inactive) in test [2], 2.56% (inactive) in [6] and 4% (inactive) in test [10]. The superoxide response (% of plate) in test [3] was 109% (inactive). Further, the aptamer binding inhibition in test [4] is 2% (inactive). Moreover, the response in [5] was 7.03% (inactive); in test [7] it was -1.19% (inactive). In addition, in test [8], the binding (% of control) is 96.6% (inactive). Moreover, the efflux inhibition (fraction of control) in test [9] is -0.24 (inactive). Besides, the differentiation response in test [11] was -29.6% (inactive).

The compound `COc1cc2c3c(c1)C1(C(=O)N3C(C)(C)C=C2C)C(C#N)=C(N)Oc2cc(C)oc(=O)c21` (configuration not stated) displayed a double positive events in test [1] of 60.1%. In addition, in [1], the vesicle binding response was 172% (inactive). Besides, the inhibition was 2.3% (inactive) in test [2], -6.4% (inactive) in [6] and 5% (inactive) in test [10]. Also, the superoxide response (% of plate) in [3] is 96.8% (inactive). In addition, the aptamer binding inhibition in test [4] was -1% (inactive). In addition, the response is -71.3% (inactive) in test [5] and -0.54% (inactive) in test [7]. Further, the binding (% of control) in test [8] was 110% (inactive). For the same compound, the efflux inhibition (fraction of control) in test [9] was 0.4 (inactive). For the same compound, the differentiation response in [11] is 79.2% (active).

On to `Cc1ccc(C(=O)NC(=S)NCCCN2CCOCC2)cc1`, for which, in test [1], the double positive events was found to be 66.2%. For the same compound, the vesicle binding response in test [1] was 172% (inactive). The inhibition in [2] is 5.49% (inactive); in test [6], 4.05% (inactive); in test [10], 13% (inactive). Also, the superoxide response (% of plate) in [3] was 96% (inactive). Moreover, the aptamer binding inhibition in [4] is 4% (inactive). The response is 1.89% (inactive) in [5] and 5.81% (inactive) in test [7]. In test [8], the binding (% of control) is 103% (inactive). In addition, the efflux inhibition (fraction of control) in [9] is -0.38 (inactive). Also, in [11], the differentiation response was -0.82% (inactive).

Consider `COc1ccc(NC(=S)NCCc2c[nH]c3ccccc23)cc1`, for which the double positive events in test [1] was found to be 69.3%. Further, the vesicle binding response in test [1] was 445% (inactive). Further, the inhibition was -1.97% (inactive) in test [2], -10.2% (inactive) in [6] and 8% (inactive) in [10]. Also, in [3], the superoxide response (% of plate) is 111% (inactive). In addition, in test [4], the aptamer binding inhibition is 1% (inactive). In addition, the results for the response in test [5] and in [7] were -13.3% (inactive) and -1.54% (inactive), respectively. In addition, the binding (% of control) in test [8] was 108% (inactive). The efflux inhibition (fraction of control) in [9] is 0 (inactive). Also, the differentiation response in test [11] was -6.96% (inactive).

In turn, `CCOC(=O)c1cc2cc3ccccc3cc2[nH]1` returned a double positive events in [1] of 70.4%. For the same compound, the vesicle binding response in [1] is 334% (inactive). In addition, the inhibition in [2] was -1.79% (inactive); in test [6], -6.18% (inactive); in test [10] it was 6% (inactive). Besides, the superoxide response (% of plate) in test [3] is 81.1% (inactive). Also, the aptamer binding inhibition in [4] was 1% (inactive). In addition, the response in [5] is 15.9% (inactive); in test [7], -1.49% (inactive). Also, in test [8], the binding (% of control) was 99.1% (inactive). Further, the efflux inhibition (fraction of control) in [9] is -0.1 (inactive). Also, in test [11], the differentiation response is 7.2% (inactive).

For `CC(C)=CCCC(C)CN1CCC(N2CCC(C(=O)N3CCCC3)CC2)CC1` (configuration not stated), the double positive events in test [1] came out at 66.5%. Further, in [1], the vesicle binding response is 278% (inactive). Besides, the inhibition in [2] is -11.3% (inactive); in test [6], -10.9% (inactive); in test [10], 5% (inactive). Also, in test [3], the superoxide response (% of plate) was 93.3% (inactive). Further, the aptamer binding inhibition in test [4] was -12% (inactive). Also, the values for the response in test [5] and in test [7] were 35% (inactive) and -0.07% (inactive), respectively. Further, the binding (% of control) in [8] was 106% (inactive). Further, the efflux inhibition (fraction of control) in [9] was -0.03 (inactive). Further, the differentiation response in [11] is -7.2% (inactive).

In test [1], `COc1ccc(CCNC(=O)CC(c2ccccc2)c2cccc(C)c2O)cc1OC` (configuration not stated) yielded a double positive events of 62.6%. The vesicle binding response in [1] is 190% (inactive). In addition, the inhibition in test [2] was 16.2% (inactive); in test [6] it was -1.67% (inactive); in [10], 10% (inactive). Moreover, in test [3], the superoxide response (% of plate) is 96.3% (inactive). Moreover, the aptamer binding inhibition in test [4] was 1% (inactive). Moreover, the response in [5] was 5.7% (inactive); in [7], 1.13% (inactive). Further, the binding (% of control) in [8] is 101% (inactive). The efflux inhibition (fraction of control) in test [9] is -0.46 (inactive). The differentiation response in test [11] was -3.28% (inactive).

In the case of `CC(=O)c1cn(C)c(=O)[nH]c1=O`, the double positive events in test [1] is 60.8%. Besides, the vesicle binding response in test [1] is 243% (inactive). The inhibition was -7.25% (inactive) in test [2], -5.48% (inactive) in test [6] and 2% (inactive) in test [10]. Besides, the superoxide response (% of plate) in test [3] was 103% (inactive). In addition, the aptamer binding inhibition in [4] is 3% (inactive). In addition, the response in test [5] was 72.3% (active); in test [7], 0.64% (inactive). In addition, the binding (% of control) in [8] was 107% (inactive). Also, the efflux inhibition (fraction of control) in test [9] is -0.24 (inactive). Moreover, in [11], the differentiation response was -8.8% (inactive).

Regarding `OC(COCc1ccccc1)CN1CCN(Cc2ccc3c(c2)OCO3)CC1` (configuration not stated), in test [1], the double positive events is 59.4%. Moreover, the vesicle binding response in test [1] is 189% (inactive). Moreover, the inhibition was 7.76% (inactive) in [2], -4.35% (inactive) in [6] and 4% (inactive) in test [10]. Moreover, the superoxide response (% of plate) in test [3] is 110% (inactive). Further, the aptamer binding inhibition in test [4] is 2% (inactive). In addition, the response in test [5] is 4.46% (inactive); in test [7], 4.61% (inactive). For the same compound, the binding (% of control) in test [8] was 97.8% (inactive). The efflux inhibition (fraction of control) in [9] is -0.21 (inactive). Besides, the differentiation response in test [11] is 8.8% (inactive).

`Cc1oc(/C=N/NC(=O)CC2(C)OCCO2)cc1Br` registered a double positive events in test [1] of 60.6%. Besides, the vesicle binding response in test [1] was 93.4% (inactive). Further, the inhibition in test [2] is 4.27% (inactive); in test [6], 0.64% (inactive); in test [10], 18% (inactive). Further, the superoxide response (% of plate) in test [3] is 107% (inactive). Also, the aptamer binding inhibition in test [4] is -3% (inactive). Further, the response was 4.99% (inactive) in test [5] and 68.3% (active) in [7]. The binding (% of control) in [8] is 104% (inactive). Moreover, in test [9], the efflux inhibition (fraction of control) was -0.245 (inactive). Moreover, the differentiation response in test [11] is -0.18% (inactive).

`CN(C)CCCNc1ncnc2c1cnn2-c1ccccc1` came in with a double positive events in [1] of 70.3%. In addition, the vesicle binding response in test [1] is 336% (inactive). The results for the inhibition in test [2], in test [6] and in test [10] were 16% (inactive), -0.95% (inactive) and 12% (inactive), respectively. The superoxide response (% of plate) in [3] is 94.4% (inactive). In addition, the aptamer binding inhibition in test [4] is -2% (inactive). In addition, the response in test [5] was 8.67% (inactive); in test [7], 1.69% (inactive). Further, the binding (% of control) in [8] was 97% (inactive). Also, in [9], the efflux inhibition (fraction of control) was 0.12 (inactive). For the same compound, in test [11], the differentiation response was 23.2% (inactive).

One may read the inhibition as the drop in the measured response relative to a control, in per cent.
